Data published in the supplement of paper PMC7380943.
Counter-ions that a name gives are not always drawn. ± gives the standard deviation of the averaged measurements.

Tests used:
[1] = test system: CLZ3 (HCA2 human fibroblast dual HR-NHEJ reporter); assay: NHEJ repair efficiency (GFP+ cells) relative to control (log10 fold); higher = more non-homologous end joining; conditions: 5 µM; doxycycline 0.5 ug/mL
[2] = test system: CLZ3 (HCA2 human fibroblast dual HR-NHEJ reporter); assay: HR repair efficiency (tdTomato+ cells) relative to control (log10 fold); higher = more homologous recombination; conditions: 5 µM; doxycycline 0.5 ug/mL
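Wherever HR repair efficiency (tdTomato+ cells) relative to control is given: compound given one day before doxycycline, which switches on I-SceI endonuclease expression to create double-strand breaks within the integrated reporter.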
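Wherever NHEJ repair efficiency (GFP+ cells) relative to control is given: compound given one day ahead of doxycycline, which switches on I-SceI endonuclease to cut the chromosomally integrated reporter and create DSBs.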

Row | Compound | NHEJ repair efficiency (log10) [1] | HR repair efficiency (log10) [2]
1 | C=C1C[C@@]2(O)O[C@@]3(C[C@H]2C(C)C)[C@@H](C)CC[C@@H]13 [Curcumol] | -0.0784 | 0.163
2 | COc1cc(O)c2c(=O)c(O[C@@H]3O[C@H](CO)[C@@H](O)[C@H](O)[C@H]3O)c(-c3ccc(O[C@@H]4O[C@H](CO)[C@@H](O)[C@H](O)[C@H]4O)cc3)oc2c1 [Complanatoside] | -0.0413 | -0.0658
3 | O=C(/C=C/c1ccc(O[C@@H]2O[C@H](CO)[C@@H](O)[C@H](O)[C@H]2O)cc1)c1ccc(O)cc1O [Isoliquiritin] | -0.0606 | -0.0597
4 | CC(=O)S[C@@H]1CC2=CC(=O)CC[C@]2(C)[C@H]2CC[C@@]3(C)[C@@H](CC[C@@]34CCC(=O)O4)[C@H]12 [Spironolactone] | 0.15 | -0.0059
5 | O=C(/C=C/c1ccc(O)c(O)c1)O[C@@H]1C[C@@](OC(=O)/C=C/c2ccc(O)c(O)c2)(C(=O)O)C[C@@H](O)[C@@H]1O [Cynarin (1,5-Di-O-caffeoylquinic acid)] | 0.0398 | 0.0943
6 | CC(C)=CCC[C@](C)(O[C@@H]1O[C@H](CO[C@@H]2O[C@H](CO)[C@@H](O)[C@H](O)[C@H]2O)[C@@H](O)[C@H](O)[C@H]1O)[C@H]1CC[C@]2(C)[C@@H]1[C@H](O)C[C@@H]1[C@@]3(C)CC[C@H](O[C@@H]4O[C@H](CO)[C@@H](O)[C@H](O)[C@H]4O[C@@H]4O[C@H](CO)[C@@H](O)[C@H](O)[C@H]4O)C(C)(C)[C@@H]3CC[C@]12C [Ginsenoside Rb1] | 0.0709 | 0.217
7 | O=c1c(-c2ccc(O)cc2)coc2c([C@@H]3O[C@H](CO)[C@@H](O)[C@H](O)[C@H]3O)c(O)ccc12 [Puerarin] | 0.0163 | 0.038
8 | O=C(/C=C/c1ccc(O)c2c1[C@H](C(=O)O)[C@@H](c1ccc(O)c(O)c1)O2)O[C@H](Cc1ccc(O)c(O)c1)C(=O)O [Lithospermic acid] | 0.072 | 0.0325
9 | COc1ccc(C[C@H]2COC(=O)[C@@H]2Cc2ccc(O[C@@H]3O[C@H](CO)[C@@H](O)[C@H](O)[C@H]3O)c(OC)c2)cc1OC [Arctiin] | -0.18724 ± 8.6e-05 | -0.203 ± 0.1
10 | C/C=C/c1cc(OC)c2c(c1)[C@H](C)[C@@H](c1ccc3c(c1)OCO3)O2 [Licarin B] | 0.0776 | 0.192
11 | COc1cc([C@@H]2Oc3c(O)cc([C@H]4Oc5cc(O)cc(O)c5C(=O)[C@@H]4O)cc3[C@H]2CO)ccc1O [Silicristin] | -0.0735 | 0.068
12 | C[C@]12C[C@@H](O)[C@@H]3C[C@@]1(O[C@@H]1O[C@H](CO)[C@@H](O)[C@H](O)[C@H]1O)[C@@]3(COC(=O)c1ccccc1)C(=O)O2 [Albiflorin] | 0.0446 | 0.153
13 | OCc1ccc(O[C@@H]2O[C@H](CO)[C@@H](O)[C@H](O)[C@H]2O)cc1 [Gastrodin] | 0.113 | 0.307
14 | CC(/C=C/C=C(\C)C(=O)O[C@@H]1O[C@H](CO[C@@H]2O[C@H](CO)[C@@H](O)[C@H](O)[C@H]2O)[C@@H](O)[C@H](O)[C@H]1O)=C\C=C\C=C(C)\C=C\C=C(/C)C(=O)O[C@@H]1O[C@H](CO[C@@H]2O[C@H](CO)[C@@H](O)[C@H](O)[C@H]2O)[C@@H](O)[C@H](O)[C@H]1O [Crocin] | -0.0374 | 0.0109
15 | C[C@@H]1CC[C@@]2(OC1)O[C@H]1C[C@H]3[C@@H]4CC=C5C[C@@H](O)C[C@@H](O[C@@H]6O[C@H](C)[C@H](O)[C@H](O[C@@H]7OC[C@@H](O)[C@H](O)[C@H]7O)[C@H]6O[C@@H]6O[C@@H](C)[C@H](O)[C@@H](O)[C@H]6O)[C@]5(C)[C@H]4CC[C@]3(C)[C@H]1[C@@H]2C [Ophiopogonin D] | -0.0762 | -0.0693
16 | O=C1CCC[C@@H]2[C@H]3CCC[N+]4([O-])CCC[C@@H](CN12)[C@@H]34 (some centres undefined) [Oxymatrine] | 0.0707 | -0.0643
17 | C=C1CCC[C@]2(C)C[C@]3(O)OC(=O)C(C)=C3C[C@@H]12 [Atractylenolide Iii] | 0.00444 | 0.0542
18 | COc1ccc2c(c1O)-c1c(O)c(OC)cc3c1[C@H](C2)[N+](C)(C)CC3 [Magnoflorine iodide] | 0.122 | -0.0243
19 | COc1cc(OC)c2ccc(=O)oc2c1 [5,7-Dimethoxycoumarin] | 0.0653 | 0.0758
20 | CC1(C)C=Cc2c(ccc3c2OC[C@@H](c2ccc(O)cc2O)C3)O1 [Glabridin] | -0.0493 | -0.0637
21 | O=C(/C=C/C=C/c1ccc2c(c1)OCO2)N1CCCCC1 [Piperine] | 0.0542 | 0.0832

Row | Compound | NHEJ repair efficiency (log10) [1] | HR repair efficiency (log10) [2]
22 | COc1ccc(/C=C/c2cc(O)cc(O[C@@H]3O[C@H](CO)[C@@H](O)[C@H](O)[C@H]3O)c2)cc1O [Rhapontin] | 0.134 | 0.0931
23 | C=C[C@H]1[C@H](O[C@@H]2O[C@H](CO)[C@@H](O)[C@H](O)[C@H]2O)OC=C(C(=O)OC)[C@H]1CCOC(=O)c1cc(O)c(O)c(O)c1 [Cornuside] | 0.0361 | 0.162
24 | COc1ccc2ccc(=O)oc2c1CC=C(C)C [Osthole] | 0.0815 | -0.0645
25 | CC(CCC(OC1OC(COC2OC(CO)C(O)C(O)C2O)C(O)C(O)C1OC1OC(CO)C(O)C(O)C1O)C(C)(C)O)C1CCC2(C)C3CC=C4C(CCC(OC5OC(COC6OC(CO)C(O)C(O)C6O)C(O)C(O)C5O)C4(C)C)C3(C)C(O)CC12C (centres undefined) [Mogroside Ⅴ] | -0.025 | 0.0038
26 | C[N+]1(C)CCCC1C(=O)O (centres undefined) [Stachydrine Hydrochloride] | -0.0485 | 0.12
27 | CC1(C)CCC2(C(=O)OC3OC(CO)C(O)C(O)C3O)CCC3(C)C(=CCC4C5(C)CCC(OC6OC(C(=O)O)C(OC7OCC(O)C(OC8OC(CO)C(O)C(O)C8O)C7O)C(O)C6O)C(C)(C)C5CCC43C)C2C1 (centres undefined) [Oleanoside A] | -0.111 | 0.164
28 | COc1ccc(CCO[C@@H]2O[C@H](CO[C@@H]3OC[C@H](O)[C@H](O)[C@H]3O)[C@@H](OC(=O)/C=C/c3ccc(O)c(OC)c3)[C@H](O[C@@H]3O[C@@H](C)[C@@H](O)[C@@H](O)[C@H]3O)[C@H]2O)cc1O [Angoroside C] | 0.0985 | 0.3
29 | Oc1cc(O)c2cc(O)c(-c3ccc(O)c(O)c3)[o+]c2c1 [Cyanidin Chloride] | -0.0642 | 0.00943
30 | COc1ccc2cc1Oc1ccc(cc1)C[C@H]1c3cc(c(OC)cc3CCN1C)Oc1c(OC)c(OC)cc3c1[C@H](C2)N(C)CC3 [Tetrandrine] | 0.294 | -0.328
31 | Cn1c(=O)c2c(ncn2C)n(C)c1=O [Caffeine] | 0.103 | 0.0527
32 | C=C1C[C@]2(O)O[C@@]3(CC2=C(C)C)[C@@H](C)CC[C@@H]13 [Isocurcumenol] | -0.116 | -0.239
33 | Oc1cc(O)c2c(c1)OC(c1ccc(O)c(O)c1)C(O)C2 (single isomer, unassigned; (+)) [(+)-Catechin] | 0.0406 | -0.0449
34 | COc1ccc(-c2cc(=O)c3c(O)c(OC)c(O)cc3o2)cc1 [Pectolinarigenin] | -0.0149 | -0.0222
35 | O=Cc1ccc(O)cc1 [4-Hydroxybenzaldehyde] | 0.0829 | 0.0974
36 | C[C@H]1O[C@H](O[C@@H]2[C@@H](O)[C@H](OCCc3ccc(O)c(O)c3)O[C@H](CO[C@H]3OCC(O)(CO)[C@@H]3O)[C@H]2OC(=O)/C=C/c2ccc(O)c(O)c2)[C@@H](O)[C@@H](O)[C@@H]1O (some centres undefined) [Forsythoside B] | 0.0465 | 0.076
37 | COc1ccc([C@@H]2OC[C@H]3[C@@H]2CO[C@@H]3c2ccc(O[C@@H]3O[C@H](CO)[C@@H](O)[C@H](O)[C@H]3O)c(OC)c2)cc1OC [Forsythin] | -0.0743 | -0.0814
38 | Oc1cc(O)cc(/C=C/c2ccc(O)c(O)c2)c1 [Piceatannol] | 0.0759 | 0.0923
39 | NC(=O)NC1NC(=O)NC1=O (centres undefined) [Allantoin] | 0.029 | 0.00746
40 | CC(C)[C@@H](C)/C=C/[C@@H](C)[C@H]1CC[C@H]2C3=CC=C4C[C@@H](O)CC[C@]4(C)[C@H]3CC[C@]12C [Ergosterol] | 0.00511 | 0.141
41 | O=c1c(-c2ccc(O)cc2)coc2cc(O[C@@H]3O[C@H](CO)[C@@H](O)[C@H](O)[C@H]3O)ccc12 [Daidzin] | -0.234 | 0.03
42 | CN1Cc2c(ccc3c2OCO3)[C@@]2(C)[C@@H](O)Cc3cc4c(cc3[C@@H]12)OCO4 [Corynoline] | -0.128 | -0.201
